From PubChem BioAssay AID1159580 (chemical genetic matrix, 2015)
Among all 5,500 compounds or so, about 2,000 (36%) were called active. About 18% were inconclusive and are not listed. Rule as the data show it: active = normalized growth mostly below about 0.91 (no sharp cut-off); inconclusive = no clear call, values can overlap the other calls; inactive = mostly above about 0.92. This is one part of the list.

Assay: chemical genetic growth profiling, strain panel (AID 1159580);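 also: tested at 20 µM; growth read once vehicle control cultures reached saturation at 30 °C; 1 = growth at the plate median or of vehicle wells; lower values mean less growth of the strain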
Conditions: growth OD
[1] = S. cerevisiae deletion strains, locus YAL013W, strain DEP1, active compounds read low
[2] = S. cerevisiae deletion strains, locus YGR078C, strain PAC10, active compounds read low
[3] = S. cerevisiae deletion strains, locus YGR229C, strain SMI1, active compounds read low
[4] = S. cerevisiae deletion strains, locus YJR075W, strain HOC1, active compounds read low
[5] = S. cerevisiae deletion strains, locus YNL153C, strain GIM3, active compounds read low
[6] = S. cerevisiae deletion strains, locus YNL322C, strain KRE1, active compounds read low
[7] = S. cerevisiae deletion strains, locus YPL055C, strain LGE1, active compounds read low
[8] = S. cerevisiae deletion strains, locus YPL241C, strain CIN2, active compounds read low
[9] = S. cerevisiae deletion strains, locus YBR229C, strain ROT2, active compounds read low
[10] = S. cerevisiae deletion strains, locus YCL061C, strain MRC1, active compounds read low
[11] = S. cerevisiae deletion strains, locus YDL101C, strain DUN1, active compounds read low
[12] = S. cerevisiae deletion strains, locus YDR150W, strain NUM1, active compounds read low
[13] = S. cerevisiae deletion strains, locus YEL061C, strain CIN8, active compounds read low
[14] = S. cerevisiae deletion strains, locus YHR030C, strain SLT2, active compounds read low
[15] = S. cerevisiae deletion strains, locus YHR087W, strain rtc3, active compounds read low
[16] = S. cerevisiae deletion strains, locus YJR043C, strain POL32, active compounds read low
[17] = S. cerevisiae deletion strains, locus YKL190W, strain CNB1, active compounds read low
[18] = S. cerevisiae deletion strains, locus YLR039C, strain RIC1, active compounds read low
[19] = S. cerevisiae deletion strains, locus YLR058C, strain SHM2 (second series), active compounds read low
[20] = S. cerevisiae deletion strains, locus YLR085C, strain ARP6, active compounds read low
[21] = S. cerevisiae deletion strains, locus YLR262C, strain YPT6, active compounds read low
[22] = S. cerevisiae deletion strains, locus YML094W, strain GIM5, active compounds read low
[23] = S. cerevisiae deletion strains, locus YMR219W, strain ESC1, active compounds read low
[24] = S. cerevisiae deletion strains, locus YMR263W, strain SAP30, active compounds read low
[25] = S. cerevisiae deletion strains, locus YNL298W, strain CLA4 (second series), active compounds read low
[26] = S. cerevisiae deletion strains, locus YNR030W, strain Alg12, active compounds read low
[27] = S. cerevisiae deletion strains, locus YPR135W, strain CTF4, active compounds read low
[28] = S. cerevisiae strains, strain wild type, active compounds read low

Measured: normalized growth

COc1ccc2[nH]c(I)c(CCNC(C)=O)c2c1
inactive: [1] 1.03 | S. cerevisiae deletion strains, locus YAL040C, strain CLN3, active compounds read low 0.959 | S. cerevisiae deletion strains, locus YCL061C, strain MRC1 (second series), active compounds read low 1.01 | S. cerevisiae deletion strains, locus YDR363W, strain ESC2, active compounds read low 1.02 | S. cerevisiae deletion strains, locus YER002W, strain NOP16, active compounds read low 1.01 | [2] 1.02 | [3] 0.998 | S. cerevisiae deletion strains, locus YNL128W, strain TEP1, active compounds read low 1.1 | [5] 0.997 | S. cerevisiae deletion strains, locus YNL175C, strain NOP13, active compounds read low 1.01 | S. cerevisiae deletion strains, locus YNL197C, strain WHI3, active compounds read low 1.01 | S. cerevisiae deletion strains, locus YNL224C, strain SQS1, active compounds read low 1.02 | [6] 1.02 | [7] 1.09 | [8] 1.01
active: [4] 1.11 [resistant]

CCCc1ccc(OC)cc1NC(C)=O
inactive: [1] 1.01 | [9] 1.01 | [10] 1.03 | [11] 1 | [12] 0.95 | [13] 0.996 | [2] 1.02 | [3] 0.991 | [14] 1.06 | [15] 1 | [16] 1 | [4] 0.996 | [17] 0.991 | [18] 1.02 | [19] 1.02 | [20] 1.03 | [21] 0.987 | [22] 1.03 | [23] 1.01 | [24] 1.01 | [5] 1.03 | [25] 1.05 | [6] 1.01 | [26] 1.02 | S. cerevisiae deletion strains, locus YOL006C, strain TOP1, active compounds read low 1.06 | [7] 0.99 | [8] 0.999 | [27] 1.06 | [28] 0.999

CC(C)(C)c1cc(C(C)(C)C)n(-c2ccc(N=Cc3cc(Br)cc(Br)c3O)cc2)n1
active: [1] 0.157 | [9] 0.204 | [10] 0.194 | [11] 0.193 | [12] 0.355 | [13] 0.152 | [2] 0.0895 | [14] 0.103 | [15] 0.101 | [16] 0.357 | [4] 0.119 | [17] 0.187 | [18] 0.074 | [19] 0.318 | [20] 0.12 | [21] 0.0868 | [22] 0.209 | [23] 0.219 | [24] 0.163 | [5] 0.267 | [25] 0.174 | [6] 0.679 | [26] 0.468 | [7] 0.172 | [8] 0.64 | [27] 0.276 | [28] 0.141
